In all, about 69,000 compounds went through this assay and about 8,600 (12%) showed an effect of 50% or more. The sample holds strong results, similar compounds and a random draw of the others, so the mix is not that of the screen.

In the experiment the test system is Plasmodium berghei. As to the kind of experiment: Screen against P. berghei liver stage (PbLuc), transformed with Luciferase, at 10uM. It is filed as functional, HepG2. Particulars: tested at 10 uM.
Regarding `CN1CCN(C(=O)c2cc(-c3cccs3)cs2)CC1`, the INHIBITION is -11.4%. To `COc1ccc(CC(=O)NC2(C#N)CCOCC2)c(Cl)c1` belongs -8.4%; to `O=C(c1ccsc1)N1CCO[C@@H]2CN(Cc3ccco3)CC[C@@H]2C1`, 44.8%. As to `Cc1noc(CNC(=O)C2CSCCC(=O)N2)n1` (stereo not given), the INHIBITION was 61.6%.

Turning to `O=C(O)c1csc(S(=O)(=O)N2CCCc3ccc(F)cc32)c1`, the INHIBITION is listed as -9.67%. To `Cn1ccc(CN2CCC3(CCCN3CC3CC3)CC2)n1` belongs 17.7%; to `O=C(CCNCc1cc(O)c2cc(F)ccc2n1)N1CCCC1`, 30.4%; to `CN1CCC(N2CCOC[C@H]2c2nc(C(C)(C)C)c[nH]2)CC1`, 49.5%. With `CCn1cc(C(=O)n2nc(C)cc2C)c(S(=O)(=O)N2CCCCC2)n1` the figure was 29.7%. With `NC(=O)c1ccc(N2CCN(Cc3ccc(F)cc3Cl)CC2)nn1` the figure was 81.2%; with `c1cncc(-c2ccc3c(c2)CCC32CCN(Cc3ccco3)CC2)c1`, 26.5%.

Turning to `O=C(C1SCCc2sccc21)N1CC(O)C1` (stereo not given), the INHIBITION came out at 6.33%. In the case of `NC(=O)c1nc2c(s1)CCN(C(=O)Nc1ccccc1)CC2`, the INHIBITION was found to be 40.5%. To `CNc1nc(CNC(=O)Nc2cccc(Cl)c2OC)cs1` belongs 3.263%; to `Cc1cc(N2CCC(N(C)C(=O)c3ccccc3)CC2)nc(C)n1`, 2.3%. To `O=C(CC1CC1)NCc1cn2c(n1)CN(Cc1cccc(F)c1)CC2` belongs 50.9%; to `CCc1nc(C2CCCN2C(=O)c2cc3c(s2)CCC3)no1` (stereo not given), 7.08%. With `CC(C)c1nn(C)cc1CNC1CCOc2ccccc21` (stereo not given) the figure was 31.8%; with `COc1ccc(OCCN2CCC(N3CCNC3=O)CC2)cc1`, 87.25%. Consider `CCN1C(=O)CCCC12CCCN(C(=O)c1cnccn1)C2` (stereo not given), for which the INHIBITION is recorded as 27.4%. With `COC(=O)c1cc(OC)c(OC)cc1N(C)S(C)(=O)=O` the figure was 44.3%.

Regarding `c1coc(CN2CCn3c(COCC4CC4)nnc3C2)c1`, the INHIBITION is on record as 18.5%. With `CC(=O)NCC(=O)N1C[C@@H](C)[C@@]2(CCN(c3ccsc3)C2=O)C1` the figure was 15.9%. With `O=C(NCCC1=CCCCC1)NC1CCCc2c1cnn2CCO` (stereo not given) the figure was 62%; with `O=C(Cn1cc(-n2cccc2)cn1)NCC(F)(F)F`, 6.83%. To `CN(Cc1cnccn1)c1cncc(Br)c1` belongs 45.9%. Consider `COCc1cc(N(C)Cc2ccccn2)nc(C(C)(C)C)n1`, for which the INHIBITION is recorded as 27.7%. As to `Cc1csc(C(Cc2cccs2)NCc2cc3c(cc2C)OCO3)n1` (stereo not given), the INHIBITION is 45.45%. With `Cc1cc(C)nc(NC2CC(=O)N(C(C)(C)C)C2)n1` (stereo not given) the figure was 31.2%; with `Cc1cc(Nc2ccccn2)nc(C2CCCN(CCO)C2)n1` (stereo not given), 17.4%. With `O=C(Cc1ccsc1)N1C[C@@H]2OCCN(CC3CC3)[C@@H]2C1` the figure was 31.4%; with `c1nc2c(c(NC3CCc4ncnn4C3)n1)CCC2` (stereo not given), 76.7%; with `CCc1cc(N[C@H]2CCC[C@H]2CO)n2nc(C)c(C)c2n1`, 16.3%. With `O=C(N[C@@H]1CN(Cc2cccc(F)c2)C[C@H]1O)c1cscn1` the figure was 47.1%; with `COc1ccccc1CC(=O)N1CC[C@H](O)[C@]2(CCCO2)C1`, -12.2%; with `CN(C)c1ccc(-c2cc(=O)n3c(n2)CCCCC3)cc1`, 35.1%. As to `COc1ccc(CN2CCn3c(C(=O)N(C)C)cnc3C2)cc1`, the INHIBITION amounted to 26.4%. To `CN1CCOC[C@H]1c1nc(-c2ccncc2)c[nH]1` belongs 52%; to `CO[C@H]1CN(C(=O)OC(C)(C)C)CC1NCc1cc[nH]c1` (stereo not given in full), 38.7%; to `COc1ccccc1CNc1ccc2nncn2n1`, -33.8%.

Regarding `COc1nccnc1N1CCCC2(C1)C(=O)N(C)c1ccccc12` (stereo not given), the INHIBITION is recorded as -60.7%. To `CSCc1cc(F)ccc1CNC(=O)N1CCCC(CO)C1` (stereo not given) belongs 78.3%; to `Cc1cccc(N(C)S(=O)(=O)c2cc(C(=O)O)cs2)c1`, 22.3%. To `Cc1cccnc1C(=O)N1CCCC(Cc2cncc3ccccc23)C1` (stereo not given) belongs -63.5%. To `CCCc1cc(C(=O)N[C@H](C)[C@@H](O)c2ccc(O)cc2)n(C)n1` belongs 20.3%; to `CCC(NC(=O)Nc1ccc(OC)c(C)c1)c1ccncc1` (stereo not given), 26.6%.

Turning to `COc1ccccc1CC(C)CC(=O)NS(=O)(=O)C(C)C` (stereo not given), the INHIBITION stood at 9.57%. To `CC(NC(=O)NCc1cc(Br)cs1)c1ccccn1` (stereo not given) belongs 82.6%. As to `CC(=O)NCCCC(=O)N1CCc2[nH]c(-c3ccccc3)nc2C1`, the INHIBITION came to 35.8%. With `O=C(C(CNCc1ccccn1)c1ccccc1)N1CCOCC1` (stereo not given) the figure was -5.32%; with `COc1cccc(CC(=O)N2CCCN(c3ccnc(C)c3)CC2)c1`, -1.25%; with `CCS(=O)(=O)N1C[C@H]2CCC[C@@]2(COc2ccccn2)C1`, -23.7%.

`CC(Cc1cccs1)NC(=O)CCn1cccn1` (stereo not given): the INHIBITION worked out at 9.14%.

Turning to `CC(C)Cc1noc(CN(C)C(=O)CCNC(=O)c2ccccc2F)n1`, the INHIBITION came out at 51.5%.

Consider `CN1C[C@H](O)[C@]2(CCN(Cc3ccc(F)c(F)c3)C2)S1(=O)=O`, for which the INHIBITION amounted to 54%.

Source of the values: ChEMBL document CHEMBL4513216, “Probing the Open Global Health Chemical Diversity Library for Multistage-Active Starting Points for Next-Generation Antimalarials” (ACS Infect Dis, 2020).
